Assay results as given in article PMC9911399, “Two distinct binding modes provide the RNA-binding protein RbFox with extraordinary sequence specificity”.
Substitutions are numbered along the chain they refer to; changes in the protein carry UniProt numbers. Whole data set: some 16,000 sequences, median “ka relative to ugcaugu” near 0.096, cut for the highest 2% near 0.35. Shown is part of a subset that was picked to be rich in the highest values.

B1: UUGGUUA (DNA:RNA)
RNA: GGGAGACCGGAAUUCAGAUUGUCCUUGGUUAUUAAAUCCCGUCGUAGCCACCA
DNA 1: CAATCTGAATTCCGGTCTCCC
DNA 2: TGGTGGCTACGACGGGATT
B2: AUGACAU (DNA:RNA)
RNA: B1 RNA with U25A, G28A, U29C, U30A, A31U
DNA 1: CAATCTGAATTCCGGTCTCCC
DNA 2: TGGTGGCTACGACGGGATT
B3: CAAGGUA (DNA:RNA)
RNA: B1 RNA with U25C, U26A, G27A, U29G
DNA 1: CAATCTGAATTCCGGTCTCCC
DNA 2: TGGTGGCTACGACGGGATT
B4: UCUUGCG (DNA:RNA)
RNA: B1 RNA with U26C, G27U, G28U, U29G, U30C, A31G
DNA 1: CAATCTGAATTCCGGTCTCCC
DNA 2: TGGTGGCTACGACGGGATT
B5: UCUAAUU (DNA:RNA)
RNA: B1 RNA with U26C, G27U, G28A, U29A, A31U
DNA 1: CAATCTGAATTCCGGTCTCCC
DNA 2: TGGTGGCTACGACGGGATT
B6: AUACAAA (DNA:RNA)
RNA: B1 RNA with U25A, G27A, G28C, U29A, U30A
DNA 1: CAATCTGAATTCCGGTCTCCC
DNA 2: TGGTGGCTACGACGGGATT
B7: GGAUCUA (DNA:RNA)
RNA: B1 RNA with U25G, U26G, G27A, G28U, U29C
DNA 1: CAATCTGAATTCCGGTCTCCC
DNA 2: TGGTGGCTACGACGGGATT
B8: GUCCCCG (DNA:RNA)
RNA: B1 RNA with U25G, G27C, G28C, U29C, U30C, A31G
DNA 1: CAATCTGAATTCCGGTCTCCC
DNA 2: TGGTGGCTACGACGGGATT
B9: CCCUGUA (DNA:RNA)
RNA: B1 RNA with U25C, U26C, G27C, G28U, U29G
DNA 1: CAATCTGAATTCCGGTCTCCC
DNA 2: TGGTGGCTACGACGGGATT
B10: UGCUAUG (DNA:RNA)
RNA: B1 RNA with U26G, G27C, G28U, U29A, A31G
DNA 1: CAATCTGAATTCCGGTCTCCC
DNA 2: TGGTGGCTACGACGGGATT
B11: GGUCAUC (DNA:RNA)
RNA: B1 RNA with U25G, U26G, G27U, G28C, U29A, A31C
DNA 1: CAATCTGAATTCCGGTCTCCC
DNA 2: TGGTGGCTACGACGGGATT
B12: UGUAUGU (DNA:RNA)
RNA: B1 RNA with U26G, G27U, G28A, U30G, A31U
DNA 1: CAATCTGAATTCCGGTCTCCC
DNA 2: TGGTGGCTACGACGGGATT
B13: GUCCUGU (DNA:RNA)
RNA: B1 RNA with U25G, G27C, G28C, U30G, A31U
DNA 1: CAATCTGAATTCCGGTCTCCC
DNA 2: TGGTGGCTACGACGGGATT
B14: CUGUGUA (DNA:RNA)
RNA: B1 RNA with U25C, G28U, U29G
DNA 1: CAATCTGAATTCCGGTCTCCC
DNA 2: TGGTGGCTACGACGGGATT
B15: UGCUAUC (DNA:RNA)
RNA: B1 RNA with U26G, G27C, G28U, U29A, A31C
DNA 1: CAATCTGAATTCCGGTCTCCC
DNA 2: TGGTGGCTACGACGGGATT
B16: CUGUAUG (DNA:RNA)
RNA: B1 RNA with U25C, G28U, U29A, A31G
DNA 1: CAATCTGAATTCCGGTCTCCC
DNA 2: TGGTGGCTACGACGGGATT
B17: CGCUAUG (DNA:RNA)
RNA: B1 RNA with U25C, U26G, G27C, G28U, U29A, A31G
DNA 1: CAATCTGAATTCCGGTCTCCC
DNA 2: TGGTGGCTACGACGGGATT
B18: GUCAUGU (DNA:RNA)
RNA: B1 RNA with U25G, G27C, G28A, U30G, A31U
DNA 1: CAATCTGAATTCCGGTCTCCC
DNA 2: TGGTGGCTACGACGGGATT
B19: GGUCAUG (DNA:RNA)
RNA: B1 RNA with U25G, U26G, G27U, G28C, U29A, A31G
DNA 1: CAATCTGAATTCCGGTCTCCC
DNA 2: TGGTGGCTACGACGGGATT
B20: UGUAGGU (DNA:RNA)
RNA: B1 RNA with U26G, G27U, G28A, U29G, U30G, A31U
DNA 1: CAATCTGAATTCCGGTCTCCC
DNA 2: TGGTGGCTACGACGGGATT
B21: CUGGUGC (DNA:RNA)
RNA: B1 RNA with U25C, U30G, A31C
DNA 1: CAATCTGAATTCCGGTCTCCC
DNA 2: TGGTGGCTACGACGGGATT
B22: CGGACCU (DNA:RNA)
RNA: B1 RNA with U25C, U26G, G28A, U29C, U30C, A31U
DNA 1: CAATCTGAATTCCGGTCTCCC
DNA 2: TGGTGGCTACGACGGGATT
B23: CGGAUAC (DNA:RNA)
RNA: B1 RNA with U25C, U26G, G28A, U30A, A31C
DNA 1: CAATCTGAATTCCGGTCTCCC
DNA 2: TGGTGGCTACGACGGGATT
B24: CUCGGCU (DNA:RNA)
RNA: B1 RNA with U25C, G27C, U29G, U30C, A31U
DNA 1: CAATCTGAATTCCGGTCTCCC
DNA 2: TGGTGGCTACGACGGGATT
B25: AGCGAAC (DNA:RNA)
RNA: B1 RNA with U25A, U26G, G27C, U29A, U30A, A31C
DNA 1: CAATCTGAATTCCGGTCTCCC
DNA 2: TGGTGGCTACGACGGGATT
B26: UCGAUAG (DNA:RNA)
RNA: B1 RNA with U26C, G28A, U30A, A31G
DNA 1: CAATCTGAATTCCGGTCTCCC
DNA 2: TGGTGGCTACGACGGGATT
B27: AGCAAGC (DNA:RNA)
RNA: GGGAGACCGGAAUUCAGAUUGUCCAGCAAGCUUAAAUCCCGUCGUAGCCACCA
DNA 1: CAATCTGAATTCCGGTCTCCC
DNA 2: TGGTGGCTACGACGGGATT
B28: GGGGAAC (DNA:RNA)
RNA: B27 RNA with A25G, C27G, A28G, G30A
DNA 1: CAATCTGAATTCCGGTCTCCC
DNA 2: TGGTGGCTACGACGGGATT
B29: AGGCAUG (DNA:RNA)
RNA: B27 RNA with C27G, A28C, G30U, C31G
DNA 1: CAATCTGAATTCCGGTCTCCC
DNA 2: TGGTGGCTACGACGGGATT
B30: GGGGGCA (DNA:RNA)
RNA: B1 RNA with U25G, U26G, U29G, U30C
DNA 1: CAATCTGAATTCCGGTCTCCC
DNA 2: TGGTGGCTACGACGGGATT
B31: CGGCAUA (DNA:RNA)
RNA: B1 RNA with U25C, U26G, G28C, U29A
DNA 1: CAATCTGAATTCCGGTCTCCC
DNA 2: TGGTGGCTACGACGGGATT
B32: CGGCAUG (DNA:RNA)
RNA: B27 RNA with A25C, C27G, A28C, G30U, C31G
DNA 1: CAATCTGAATTCCGGTCTCCC
DNA 2: TGGTGGCTACGACGGGATT
B33: GGCAUUU (DNA:RNA)
RNA: B27 RNA with A25G, A29U, G30U, C31U
DNA 1: CAATCTGAATTCCGGTCTCCC
DNA 2: TGGTGGCTACGACGGGATT
B34: AUGUCGU (DNA:RNA)
RNA: B27 RNA with G26U, C27G, A28U, A29C, C31U
DNA 1: CAATCTGAATTCCGGTCTCCC
DNA 2: TGGTGGCTACGACGGGATT
B35: ACCGGCA (DNA:RNA)
RNA: B27 RNA with G26C, A28G, A29G, G30C, C31A
DNA 1: CAATCTGAATTCCGGTCTCCC
DNA 2: TGGTGGCTACGACGGGATT
B36: AGGCAUA (DNA:RNA)
RNA: B27 RNA with C27G, A28C, G30U, C31A
DNA 1: CAATCTGAATTCCGGTCTCCC
DNA 2: TGGTGGCTACGACGGGATT
B37: AGGCAUC (DNA:RNA)
RNA: B27 RNA with C27G, A28C, G30U
DNA 1: CAATCTGAATTCCGGTCTCCC
DNA 2: TGGTGGCTACGACGGGATT
B38: GGGCAUA (DNA:RNA)
RNA: B1 RNA with U25G, U26G, G28C, U29A
DNA 1: CAATCTGAATTCCGGTCTCCC
DNA 2: TGGTGGCTACGACGGGATT
B39: GGCAUGU (DNA:RNA)
RNA: B27 RNA with A25G, A29U, C31U
DNA 1: CAATCTGAATTCCGGTCTCCC
DNA 2: TGGTGGCTACGACGGGATT
B40: GGGCAUG (DNA:RNA)
RNA: B27 RNA with A25G, C27G, A28C, G30U, C31G
DNA 1: CAATCTGAATTCCGGTCTCCC
DNA 2: TGGTGGCTACGACGGGATT

What follows are binders tested against T1, RBFOX1 RRM RbFoxmut (Fox-RRM*) (Homo sapiens, UniProt Q9NWB1 109-208, R118D;E147R;N151S;E152T) (assay: EMSA; HiTS-Eq, 1 nM pool, 10 min; buffer printed only for the single-RNA assays: 10 mM Tris pH 7.5, 150 mM NaCl, 3.4 mM EDTA, 0.001% NP-40, 30 C). Details: tags: His6 N-terminal (pET28a); label: 5' 32P.
T1 sequence: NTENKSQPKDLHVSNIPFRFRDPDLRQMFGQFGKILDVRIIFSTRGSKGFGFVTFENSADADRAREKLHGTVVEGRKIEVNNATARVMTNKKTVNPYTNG
Summary of the method: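 Purified RbFox RRM, wild type or mutant, was incubated for 10 min in 50 µL with 1 nM of a 5′-radiolabelled RNA pool carrying 7 randomized nucleotides, whose flanks were annealed to DNA oligonucleotides, over a series of increasing protein concentrations. Unbound RNA was resolved on 8% native PAGE, cut out, reverse-transcribed, barcoded by PCR and sequenced on an Illumina HiSeq 2500. Relative association constants were derived from changes in read counts for each RNA species versus the control reaction and normalised to the cognate motif.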

| Binder | binding signal |
| --- | --- |
| B1 | 0.155 KA relative to UGCAUGU |
| B2 | 0.0668 KA relative to UGCAUGU |
| B3 | 0.124 KA relative to UGCAUGU |
| B4 | 0.168 KA relative to UGCAUGU |
| B5 | 0.0829 KA relative to UGCAUGU |
| B6 | 0.0876 KA relative to UGCAUGU |
| B7 | 0.154 KA relative to UGCAUGU |
| B8 | 0.0635 KA relative to UGCAUGU |
| B9 | 0.201 KA relative to UGCAUGU |
| B10 | 0.863 KA relative to UGCAUGU |
| B11 | 0.152 KA relative to UGCAUGU |
| B12 | 0.914 KA relative to UGCAUGU |
| B13 | 0.135 KA relative to UGCAUGU |
| B14 | 0.281 KA relative to UGCAUGU |
| B15 | 0.255 KA relative to UGCAUGU |
| B16 | 1.11 KA relative to UGCAUGU |
| B17 | 0.184 KA relative to UGCAUGU |
| B18 | 0.288 KA relative to UGCAUGU |
| B19 | 0.512 KA relative to UGCAUGU |
| B20 | 0.126 KA relative to UGCAUGU |

| Binder | binding signal |
| --- | --- |
| B21 | 0.0874 KA relative to UGCAUGU |
| B22 | 0.0739 KA relative to UGCAUGU |
| B23 | 0.0884 KA relative to UGCAUGU |
| B24 | 0.0859 KA relative to UGCAUGU |
| B25 | 0.0784 KA relative to UGCAUGU |
| B26 | 0.1 KA relative to UGCAUGU |
| B27 | 0.0622 KA relative to UGCAUGU |
| B28 | 0.0664 KA relative to UGCAUGU |
| B29 | 0.799 KA relative to UGCAUGU |
| B30 | 0.128 KA relative to UGCAUGU |
| B31 | 0.108 KA relative to UGCAUGU |
| B32 | 0.998 KA relative to UGCAUGU |
| B33 | 0.0782 KA relative to UGCAUGU |
| B34 | 0.137 KA relative to UGCAUGU |
| B35 | 0.1 KA relative to UGCAUGU |
| B36 | 0.11 KA relative to UGCAUGU |
| B37 | 0.222 KA relative to UGCAUGU |
| B38 | 0.134 KA relative to UGCAUGU |
| B39 | 0.834 KA relative to UGCAUGU |
| B40 | 1.23 KA relative to UGCAUGU |
